About 7,900 targets were measured; listed, in parts, are those with a hit and a random draw of the rest. About 0.6% of all pairs of compound and target were hits.
Assays:
Assay in all cases: log2 fold change, soluble protein after heating vs DMSO (PISA); higher = thermal stabilisation; K562 cells, 10 uM, 30 min; active = over 0.2 and 3.5 SD of the protein, either way, in both replicates (recomputed)
[1] = compound: Cc1ccc(NC(=O)c2ccc(CN3CC[C@H](N(C)C)C3)c(C(F)(F)F)c2)cc1Nc1nccc(-c2cncnc2)n1 [bafetinib]
Summary of the method: (§1)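 K562 cells at 2×10^6 cells/mL were given 10 μM compound for 30 min. Aliquots then went through 3 min of heating across 48°C-58°C, were pooled, and were extracted in PBS with 0.5% NP-40 at 4°C, and the supernatant after 21,000xg for 90 min was quantified by TMTpro 16plex LC-MS/MS with channel sums equalised. Thermal stability relative to control samples, from duplicates, is given as log2 fold change.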

[2] = compound: Cc1cccc(CC(=O)N2CCc3c2ccc(-c2cn(C)c4ncnc(N)c24)c3F)n1
Summary of the method: as §1

[3] = compound: Cc1cn(-c2cc(NC(=O)c3ccc(C)c(Nc4nccc(-c5cccnc5)n4)c3)cc(C(F)(F)F)c2)cn1 [nilotinib]
Summary of the method: as §1

[4] = compound: Cc1nc(Nc2n[nH]c3c2CN(C(=O)N[C@H](CN(C)C)c2ccccc2)C3(C)C)c2sccc2n1
Summary of the method: as §1

[5] = compound: Cc1nc(Nc2ncc(C(=O)Nc3c(C)cccc3Cl)s2)cc(N2CCN(CCO)CC2)n1 [dasatinib]
Summary of the method: as §1

[6] = compound: Cc1ncc(-c2ccnc(Nc3ccc(S(C)(=O)=O)cc3)n2)n1C(C)C
Summary of the method: as §1

[7] = compound: Cn1cc(-c2ccc3c(c2)CCN3C(=O)Cc2cccc(C(F)(F)F)c2)c2c(N)ncnc21
Summary of the method: as §1

[8] = compound: Cn1cc(-c2ccc3nnc(C(F)(F)c4ccc5ncccc5c4)n3n2)cn1
Summary of the method: as §1

[9] = compound: Cn1cncc1[C@@](N)(c1ccc(Cl)cc1)c1ccc2c(c1)c(-c1cccc(Cl)c1)cc(=O)n2C [tipifarnib]
Summary of the method: as §1

[10] = compound: FC(F)(F)c1ccc(/C=C/c2nc(COc3ccc(CCCCn4ccnn4)cc3)co2)cc1 [mubritinib]
Summary of the method: as §1

Measured: log2 fold change

PDPK1 (UniProt O15530)
inactive: [1] -0.06 | [2] 0.051 | [3] -0.104 | [4] 0.089 | [5] -0.169 | [6] -0.084 | [7] 0.077 | [8] 0.011 | [9] -0.043 | [10] 0.022

PSMD11 (UniProt O00231)
inactive: [1] 0.15 | [2] 0.042 | [3] 0.054 | [4] 0.068 | [5] -0.004 | [6] -0.014 | [7] -0.074 | [8] -0.043 | [9] -0.021 | [10] -0.054

PLCG1 isoform 2 (UniProt P19174)
Sequence of UniProt P19174 (P19174 whole entry, looked up): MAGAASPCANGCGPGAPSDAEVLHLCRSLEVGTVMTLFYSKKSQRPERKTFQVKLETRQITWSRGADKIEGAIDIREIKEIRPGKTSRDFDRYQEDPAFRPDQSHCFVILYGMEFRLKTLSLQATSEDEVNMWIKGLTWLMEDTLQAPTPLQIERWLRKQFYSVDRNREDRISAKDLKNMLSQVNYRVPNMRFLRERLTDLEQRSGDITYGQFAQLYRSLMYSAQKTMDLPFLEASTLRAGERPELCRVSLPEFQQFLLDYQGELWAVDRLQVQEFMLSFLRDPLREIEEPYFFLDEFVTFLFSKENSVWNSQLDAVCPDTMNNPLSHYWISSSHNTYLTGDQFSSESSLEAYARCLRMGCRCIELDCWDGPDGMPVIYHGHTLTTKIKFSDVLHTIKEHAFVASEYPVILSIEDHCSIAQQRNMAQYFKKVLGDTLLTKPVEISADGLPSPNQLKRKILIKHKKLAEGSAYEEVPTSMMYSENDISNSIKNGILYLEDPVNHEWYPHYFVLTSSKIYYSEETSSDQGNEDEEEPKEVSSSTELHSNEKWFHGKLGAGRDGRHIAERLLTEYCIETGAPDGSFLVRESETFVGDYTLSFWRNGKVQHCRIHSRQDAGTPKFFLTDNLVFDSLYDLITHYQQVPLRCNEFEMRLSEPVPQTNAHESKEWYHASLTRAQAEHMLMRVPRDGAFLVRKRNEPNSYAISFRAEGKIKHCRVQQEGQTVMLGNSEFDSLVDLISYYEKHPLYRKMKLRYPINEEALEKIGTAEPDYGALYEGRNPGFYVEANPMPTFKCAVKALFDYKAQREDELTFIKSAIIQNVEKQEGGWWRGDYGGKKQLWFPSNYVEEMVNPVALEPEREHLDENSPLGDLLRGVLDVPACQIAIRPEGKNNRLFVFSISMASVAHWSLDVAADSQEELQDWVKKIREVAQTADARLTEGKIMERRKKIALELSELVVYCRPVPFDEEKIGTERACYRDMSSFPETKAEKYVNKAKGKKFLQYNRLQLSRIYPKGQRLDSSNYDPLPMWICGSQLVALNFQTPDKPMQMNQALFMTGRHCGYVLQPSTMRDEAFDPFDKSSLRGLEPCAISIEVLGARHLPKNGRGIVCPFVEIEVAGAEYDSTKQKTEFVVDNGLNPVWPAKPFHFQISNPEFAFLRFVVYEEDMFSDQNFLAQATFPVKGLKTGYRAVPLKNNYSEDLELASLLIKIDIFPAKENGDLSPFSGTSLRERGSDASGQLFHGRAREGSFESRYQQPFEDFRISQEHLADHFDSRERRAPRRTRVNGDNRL
inactive: [1] -0.054 | [2] -0.08 | [3] -0.072 | [4] 0.079 | [5] -0.257 | [6] 0.024 | [7] 0.031 | [8] 0.005 | [9] -0.144 | [10] 0.11

POGLUT1 (UniProt Q8NBL1)
inactive: [1] 0.009 | [2] 0.122 | [3] -0.001 | [4] 0.03 | [5] 0.024 | [6] -0.049 | [7] -0.022 | [8] -0.073 | [9] 0.048 | [10] -0.046

PNN (UniProt Q9H307)
Sequence of UniProt Q9H307 (Q9H307 whole entry, looked up): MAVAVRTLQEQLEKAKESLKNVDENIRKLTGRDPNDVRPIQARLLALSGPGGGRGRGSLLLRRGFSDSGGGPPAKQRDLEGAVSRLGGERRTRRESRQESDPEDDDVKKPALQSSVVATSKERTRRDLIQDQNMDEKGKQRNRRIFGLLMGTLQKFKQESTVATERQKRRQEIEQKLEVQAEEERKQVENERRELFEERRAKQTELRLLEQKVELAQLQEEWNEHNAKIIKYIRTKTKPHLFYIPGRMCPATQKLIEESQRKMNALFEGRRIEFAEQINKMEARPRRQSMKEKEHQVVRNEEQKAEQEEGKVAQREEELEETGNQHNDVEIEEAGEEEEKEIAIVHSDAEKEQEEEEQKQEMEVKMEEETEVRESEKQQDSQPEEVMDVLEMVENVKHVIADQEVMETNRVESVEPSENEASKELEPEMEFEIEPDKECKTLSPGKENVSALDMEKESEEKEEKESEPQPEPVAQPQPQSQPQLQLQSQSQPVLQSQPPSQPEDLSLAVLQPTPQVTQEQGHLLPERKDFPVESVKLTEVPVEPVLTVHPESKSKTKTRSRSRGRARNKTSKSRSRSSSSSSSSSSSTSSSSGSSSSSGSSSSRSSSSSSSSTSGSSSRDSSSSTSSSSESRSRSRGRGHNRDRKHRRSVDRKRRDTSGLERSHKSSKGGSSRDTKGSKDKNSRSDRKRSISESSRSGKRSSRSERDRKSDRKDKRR
inactive: [1] -0.08 | [2] -0.008 | [3] -0.028 | [5] 0.062 | [6] -0.039 | [7] 0.028 | [8] 0.231 | [9] 0.255 | [10] -0.098
active: [4] -0.344

PHKA2 (UniProt P46019)
inactive: [1] -0.107 | [2] -0.037 | [3] -0.239 | [4] 0.119 | [5] -0.07 | [6] -0.157 | [7] 0.033 | [8] -0.051 | [9] -0.055 | [10] 0.082

PTPMT1 (UniProt Q8WUK0)
inactive: [1] -0.16 | [2] -0.003 | [3] 0.069 | [4] -0.013 | [5] -0.138 | [6] 0.029 | [7] -0.056 | [8] -0.132 | [9] 0.026 | [10] -0.006

POLR2D (UniProt O15514)
inactive: [1] 0.009 | [2] -0.076 | [3] -0.028 | [4] 0.122 | [5] -0.013 | [6] 0.202 | [7] -0.036 | [8] 0.034 | [9] -0.01 | [10] 0.052

PRPF38A (UniProt Q8NAV1)
active: [4] -0.871
inactive: [1] 0.048 | [2] 0.025 | [3] -0.006 | [5] -0.033 | [6] -0.073 | [7] -0.011 | [8] -0.08 | [9] 0.036 | [10] 0.201

PMPCA (UniProt Q10713)
inactive: [1] 0.063 | [2] 0.016 | [3] 0.024 | [4] 0.057 | [6] -0.096 | [7] 0.067 | [8] 0.04 | [10] 0.087
active: [5] 0.54 | [9] 0.285

PTGFRN (UniProt Q9P2B2)
inactive: [1] -0.061 | [2] -0.04 | [3] 0.087 | [4] 0.024 | [5] 0.046 | [6] 0.048 | [7] 0.038 | [8] 0.009 | [9] 0.032 | [10] 0.065

PRKCQ (UniProt Q04759)
active: [4] -0.821
inactive: [1] -0.027 | [2] 0.024 | [3] -0.051 | [5] -0.171 | [6] 0.003 | [7] 0.069 | [8] 0.031 | [9] -0.134 | [10] 0.12

PSMD13 (UniProt Q9UNM6)
inactive: [1] 0.126 | [2] 0.003 | [3] -0.002 | [4] 0.082 | [5] 0.023 | [6] -0.018 | [7] -0.114 | [8] -0.008 | [9] 0.095 | [10] -0.019

PNPLA2 (UniProt Q96AD5)
Sequence of UniProt Q96AD5 (Q96AD5 whole entry, looked up): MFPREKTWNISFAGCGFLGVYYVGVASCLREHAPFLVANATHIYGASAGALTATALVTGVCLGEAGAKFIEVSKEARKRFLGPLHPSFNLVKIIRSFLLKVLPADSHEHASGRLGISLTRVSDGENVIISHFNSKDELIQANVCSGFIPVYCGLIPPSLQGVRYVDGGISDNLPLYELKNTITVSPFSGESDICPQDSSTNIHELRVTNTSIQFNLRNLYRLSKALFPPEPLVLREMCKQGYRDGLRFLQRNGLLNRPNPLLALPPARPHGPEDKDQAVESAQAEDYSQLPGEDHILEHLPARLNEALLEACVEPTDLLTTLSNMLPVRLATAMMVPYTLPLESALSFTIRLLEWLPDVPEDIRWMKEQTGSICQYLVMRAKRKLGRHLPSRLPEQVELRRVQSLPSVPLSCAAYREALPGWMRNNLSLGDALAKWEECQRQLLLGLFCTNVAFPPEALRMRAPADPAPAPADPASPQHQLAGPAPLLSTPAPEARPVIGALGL
inactive: [1] 0.084 | [2] -0.334 | [3] 0.049 | [4] -0.112 | [5] -0.113 | [6] -0.118 | [7] 0.056 | [8] 0.049 | [9] -0.026 | [10] 0.113

PDCD6 (UniProt O75340)
inactive: [1] -0.11 | [2] -0.005 | [3] -0.071 | [4] 0.042 | [5] -0.021 | [6] -0.026 | [7] 0.027 | [8] 0.022 | [9] -0.034 | [10] 0.009

PHF5A (UniProt Q7RTV0)
Sequence of UniProt Q7RTV0 (Q7RTV0 whole entry, looked up): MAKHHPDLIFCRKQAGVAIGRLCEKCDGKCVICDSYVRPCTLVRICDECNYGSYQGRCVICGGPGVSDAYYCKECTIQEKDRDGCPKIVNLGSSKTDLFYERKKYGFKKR
inactive: [1] -0.097 | [2] -0.047 | [3] -0.018 | [4] 0.012 | [5] 0.102 | [6] 0.086 | [7] -0.031 | [8] 0.03 | [9] 0.031 | [10] -0.025

PARL (UniProt Q9H300)
inactive: [1] -0.169 | [2] 0.061 | [3] 0.047 | [4] -0.011 | [5] 0.015 | [6] 0.018 | [7] 0.017 | [8] 0.051 | [9] -0.023 | [10] 0.021

PEF1 (UniProt Q9UBV8)
inactive: [1] -0.106 | [2] 0.089 | [3] -0.005 | [4] 0.012 | [5] -0.047 | [6] -0.013 | [7] 0.132 | [8] 0.113 | [9] -0.126 | [10] 0.099

PRPF40A (UniProt O75400)
Sequence of UniProt O75400 (O75400 whole entry, looked up): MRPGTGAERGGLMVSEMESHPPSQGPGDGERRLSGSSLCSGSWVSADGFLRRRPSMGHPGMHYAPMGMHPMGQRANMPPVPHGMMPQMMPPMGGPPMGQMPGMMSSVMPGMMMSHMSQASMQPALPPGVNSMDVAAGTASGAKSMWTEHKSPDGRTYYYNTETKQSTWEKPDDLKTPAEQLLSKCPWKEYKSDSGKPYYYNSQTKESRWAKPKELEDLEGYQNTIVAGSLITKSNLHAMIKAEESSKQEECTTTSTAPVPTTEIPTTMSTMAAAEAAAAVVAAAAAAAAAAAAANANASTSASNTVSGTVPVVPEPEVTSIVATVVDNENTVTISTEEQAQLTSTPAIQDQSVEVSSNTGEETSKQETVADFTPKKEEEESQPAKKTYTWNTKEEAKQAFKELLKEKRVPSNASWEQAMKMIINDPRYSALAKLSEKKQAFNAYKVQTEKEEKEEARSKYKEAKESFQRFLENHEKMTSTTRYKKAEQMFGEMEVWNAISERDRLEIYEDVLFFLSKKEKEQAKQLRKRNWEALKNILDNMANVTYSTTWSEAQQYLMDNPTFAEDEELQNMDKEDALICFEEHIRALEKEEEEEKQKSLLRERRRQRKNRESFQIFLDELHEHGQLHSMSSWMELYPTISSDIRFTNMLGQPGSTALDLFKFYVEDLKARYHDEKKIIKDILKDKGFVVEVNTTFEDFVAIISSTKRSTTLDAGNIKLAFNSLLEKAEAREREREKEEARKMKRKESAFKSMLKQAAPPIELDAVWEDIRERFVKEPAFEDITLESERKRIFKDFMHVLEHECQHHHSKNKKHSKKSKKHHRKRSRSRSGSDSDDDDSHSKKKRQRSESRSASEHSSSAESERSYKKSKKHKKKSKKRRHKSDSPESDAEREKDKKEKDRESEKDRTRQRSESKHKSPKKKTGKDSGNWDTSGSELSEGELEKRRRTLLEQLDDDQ
inactive: [1] -0.014 | [2] 0.005 | [3] -0.085 | [4] -0.058 | [5] -0.05 | [6] -0.135 | [7] 0.082 | [8] 0.048 | [9] 0.045 | [10] -0.013

PPT1 (UniProt P50897)
Sequence of UniProt P50897 (P50897 whole entry, looked up): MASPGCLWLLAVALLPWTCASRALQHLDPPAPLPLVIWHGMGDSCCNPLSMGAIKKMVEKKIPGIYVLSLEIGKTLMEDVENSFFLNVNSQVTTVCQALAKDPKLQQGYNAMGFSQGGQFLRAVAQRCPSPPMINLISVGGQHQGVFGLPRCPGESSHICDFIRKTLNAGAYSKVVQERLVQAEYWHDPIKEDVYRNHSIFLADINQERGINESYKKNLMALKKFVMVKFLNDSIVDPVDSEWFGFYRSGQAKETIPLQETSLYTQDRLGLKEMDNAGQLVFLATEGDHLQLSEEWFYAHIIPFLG
active: [1] -0.742
inactive: [2] 0.011 | [3] 0.021 | [4] 0.02 | [5] 0 | [6] -0.001 | [7] 0.006 | [8] 0.019 | [9] 0.025 | [10] 0.027

PGK2 (UniProt P07205)
inactive: [1] 0.009 | [2] -0.036 | [3] 0.066 | [4] 0.096 | [5] 0.11 | [6] -0.013 | [7] -0.137 | [8] -0.029 | [9] -0.006 | [10] -0.092

PTRHD1 (UniProt Q6GMV3)
Sequence of UniProt Q6GMV3 (Q6GMV3 whole entry, looked up): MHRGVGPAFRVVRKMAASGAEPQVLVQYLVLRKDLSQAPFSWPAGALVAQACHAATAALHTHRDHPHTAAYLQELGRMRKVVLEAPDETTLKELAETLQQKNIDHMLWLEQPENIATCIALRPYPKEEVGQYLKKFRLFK
active: [8] 0.332
inactive: [1] -0.067 | [2] 0.024 | [3] 0.08 | [4] -0.032 | [5] -0.007 | [6] -0.061 | [7] 0.111 | [9] 0.028 | [10] 0.043

PSMC1 (UniProt P62191)
inactive: [1] 0.065 | [2] 0.02 | [3] -0.025 | [4] 0.062 | [5] 0.036 | [6] -0.014 | [7] -0.082 | [8] 0 | [9] 0.087 | [10] -0.015

POLR2I (UniProt P36954)
inactive: [1] -0.044 | [2] 0.024 | [3] -0.026 | [4] 0.233 | [5] 0.079 | [6] 0.338 | [7] -0.029 | [8] 0.021 | [9] 0.072 | [10] -0.054

PRPF31 (UniProt Q8WWY3)
Sequence of UniProt Q8WWY3 (Q8WWY3 whole entry, looked up): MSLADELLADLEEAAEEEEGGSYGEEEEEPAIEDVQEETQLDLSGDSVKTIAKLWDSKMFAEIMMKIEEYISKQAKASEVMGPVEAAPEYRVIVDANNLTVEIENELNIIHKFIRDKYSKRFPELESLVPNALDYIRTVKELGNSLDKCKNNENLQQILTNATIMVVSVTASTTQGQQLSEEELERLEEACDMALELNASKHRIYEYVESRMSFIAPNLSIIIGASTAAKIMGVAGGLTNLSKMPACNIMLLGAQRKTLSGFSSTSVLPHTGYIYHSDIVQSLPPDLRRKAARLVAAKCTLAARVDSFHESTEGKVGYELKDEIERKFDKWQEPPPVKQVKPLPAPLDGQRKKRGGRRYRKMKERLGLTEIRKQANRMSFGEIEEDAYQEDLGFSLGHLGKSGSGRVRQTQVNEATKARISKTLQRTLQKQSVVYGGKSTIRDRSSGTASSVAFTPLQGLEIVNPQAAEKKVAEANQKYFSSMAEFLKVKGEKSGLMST
inactive: [1] -0.012 | [2] 0.01 | [3] -0.037 | [5] -0.274 | [6] -0.387 | [7] 0.055 | [8] 0.053 | [9] -0.031 | [10] -0.014
active: [4] -0.572

PTDSS1 (UniProt P48651)
inactive: [1] -0.125 | [2] 0.092 | [3] -0.166 | [4] 0.084 | [5] -0.002 | [6] 0.017 | [7] -0.089 | [8] 0.042 | [9] 0.018 | [10] -0.074

PSMD8 (UniProt P48556)
Sequence of UniProt P48556 (P48556 whole entry, looked up): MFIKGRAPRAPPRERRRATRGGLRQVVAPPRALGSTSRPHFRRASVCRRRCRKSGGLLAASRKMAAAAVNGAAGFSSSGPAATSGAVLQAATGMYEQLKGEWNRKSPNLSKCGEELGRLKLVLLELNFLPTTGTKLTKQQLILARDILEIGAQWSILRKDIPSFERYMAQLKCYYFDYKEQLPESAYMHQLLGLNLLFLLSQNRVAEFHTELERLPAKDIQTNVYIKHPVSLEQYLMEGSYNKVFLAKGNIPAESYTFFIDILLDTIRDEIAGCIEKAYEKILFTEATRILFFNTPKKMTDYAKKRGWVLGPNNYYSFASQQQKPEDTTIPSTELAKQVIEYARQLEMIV
inactive: [1] 0.089 | [2] -0.013 | [3] 0.039 | [4] 0.054 | [5] 0.029 | [6] -0.031 | [7] -0.07 | [8] 0.009 | [9] 0.117 | [10] -0.032

PTPN12 (UniProt Q05209)
inactive: [1] -0.052 | [2] 0.008 | [3] -0.022 | [4] -0.122 | [5] -0.059 | [6] 0.074 | [7] -0.116 | [8] -0.086 | [9] -0.081 | [10] 0.021

PSMD5 (UniProt Q16401)
inactive: [1] -0.09 | [2] 0.006 | [3] -0.015 | [4] -0.026 | [5] -0.026 | [6] 0.006 | [7] 0.018 | [8] 0.002 | [9] -0.05 | [10] 0.023

POP1 (UniProt Q99575)
inactive: [1] 0.019 | [2] 0.002 | [3] 0.074 | [4] -0.018 | [5] 0.039 | [6] -0.037 | [7] 0.042 | [8] 0.007 | [9] -0.036 | [10] -0.006
